Our source for the growth inhibition values is PubChem BioAssay (NCI).

A short description of assay [1]: NCI Yeast Anticancer Drug Screen. Data for the rad50 strain (AID 155).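 Also: 0% = growth of vehicle-only cultures of the same strain.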 The settings on record: S. cerevisiae rad50 strain growth inhibition, active compounds read high. In a few lines:
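Genetically altered yeast (DNA repair pathway); compound treatment; growth inhibition vs vehicle ctrl.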

Assay [2] is described as follows: NCI Yeast Anticancer Drug Screen. Data for the mec2-1 strain (AID 157). Conditions: S. cerevisiae mec2-1 strain, active compounds read high. In outline: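 Readout is yeast growth inhibition, normalised to vehicle-treated controls, in the mec2-1 strain exposed to compound.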
Assay [3] in a line: NCI Yeast Anticancer Drug Screen. Data for the sgs1 mgt1 strain (AID 161).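 Also: 0% = growth of cultures given vehicle only.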 The settings on record: S. cerevisiae sgs1 mgt1 strain, active compounds read high. In outline: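 This yeast growth screen uses a strain with defined DNA-repair lesions; compound-treated growth is compared with vehicle-treated growth.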
Assay [4] can be described thus: NCI Yeast Anticancer Drug Screen. Data for the cln2 rad14 strain (AID 165).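 Also: 0% = growth equal to vehicle treated cultures.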 The settings on record: S. cerevisiae cln2 rad14 strain, active compounds read high. In a few lines: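 Relative to vehicle controls, growth inhibition of compound-treated cln2 rad14 yeast was recorded.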
A short description of assay [5]: NCI Yeast Anticancer Drug Screen. Data for the bub3 strain (AID 167). Conditions: S. cerevisiae bub3 mutant strain, active compounds read high. In outline:
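Yeast carrying a defined mutation is treated with each compound, and growth is compared with that of vehicle-exposed cells to give inhibition.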

Assay [6] in a line: NCI Yeast Anticancer Drug Screen. Data for the mlh1 rad18 strain (AID 175). Conditions: S. cerevisiae mlh1 rad18 strain growth inhibition, active compounds read high. In a few lines:
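Test agents were incubated with a yeast strain of defined genotype (DNA damage repair defect). Inhibition of growth was derived by comparison with vehicle-exposed cultures.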

The mark [7] stands for this setting: at 5.0 µM (retest, dose inferred, filed as 0.5).
Where [8] appears, read: at 50.0 µM (retest, dose inferred, filed as 5.0).

Each structure is given as a SMILES string. About 79,000 compounds went through this panel and 15% of them were active in at least one assay; those are over-represented in the sample as a whole. Values without a mark were called inactive. The source made the active and inactive calls. Rule as the data show it: active = growth inhibition above about 70%; inactive = the rest.

On to `NC(=S)N1N=C2c3ccccc3CC[C@H]2[C@@H]1c1cccs1`, for which the growth inhibition was -52% in assay [1] (setting [7]); 20% in assay [1] (setting [8]); 59.6% in assay [1] (at 50.0 µM); -4% in assay [2] (setting [7]); 40% in assay [2] (setting [8]); 34.4% in assay [2] (at 50.0 µM). Also, the growth inhibition in assay [3] (setting [7]) is -26%; in assay [3] (setting [8]), 63%; in assay [3] (at 50.0 µM) it was 80.6% (active); in assay [4] (setting [7]), 0%; in assay [4] (setting [8]), 42%; in assay [4] (at 50.0 µM) it was 43.1%. For the same compound, the growth inhibition in assay [5] (setting [7]) was -11%; in assay [5] (setting [8]), 70% (active); in assay [5] (at 50.0 µM), 60.2%; in assay [6] (setting [7]), -17%; in assay [6] (setting [8]), 68%; in assay [6] (at 50.0 µM) it was 51.3%.
With `COc1ccc2c(c1)CC1c3c(ccc(OC)c3O)CC2N1C` (stereo not given), the growth inhibition in assay [1] (setting [7]) was -15%; in assay [1] (setting [8]), 56%; in assay [1] (at 50.0 µM) it was 86.7% (active); in assay [2] (setting [7]), -44%; in assay [2] (setting [8]), 37%; in assay [2] (at 50.0 µM), 91.3% (active). Also, the growth inhibition in assay [3] (setting [7]) was -6%; in assay [3] (setting [8]) it was 59%; in assay [3] (at 50.0 µM), 93.7% (active); in assay [4] (setting [7]) it was -24%; in assay [4] (setting [8]), 52%; in assay [4] (at 50.0 µM) it was 92.5% (active). Moreover, the growth inhibition is -4% in assay [5] (setting [7]); 75% (active) in assay [5] (setting [8]); 92% (active) in assay [5] (at 50.0 µM); -55% in assay [6] (setting [7]); 61% in assay [6] (setting [8]); 89.5% (active) in assay [6] (at 50.0 µM).
On to `O=C(O)C(O)C(O)C(OC1OC(CO)C(O)C(O)C1O)C(O)CO.[Br][Pt].[NH-]C1CCCCC1[NH-]` (stereo not given), for which the growth inhibition in assay [1] (setting [7]) is 50%; in assay [1] (setting [8]), 97% (active); in assay [1] (at 50.0 µM), 67.8%; in assay [2] (setting [7]) it was 65%; in assay [2] (setting [8]), 88% (active); in assay [2] (at 50.0 µM) it was 62.9%. Besides, the growth inhibition in assay [3] (setting [7]) was 89% (active); in assay [3] (setting [8]), 99% (active); in assay [3] (at 50.0 µM), 89.5% (active); in assay [4] (setting [7]) it was 24%; in assay [4] (setting [8]) it was 72% (active); in assay [4] (at 50.0 µM) it was 72% (active). For the same compound, the growth inhibition was 79% (active) in assay [5] (setting [7]); 97% (active) in assay [5] (setting [8]); 83.6% (active) in assay [5] (at 50.0 µM); 69% in assay [6] (setting [7]); 98% (active) in assay [6] (setting [8]); 56% in assay [6] (at 50.0 µM).
Regarding `CCCCC1C(=S)N(c2ccccc2)N(c2ccccc2)C1=S`, the growth inhibition in assay [1] (setting [7]) was 0%; in assay [1] (setting [8]), -2%; in assay [1] (at 50.0 µM), 24.1%; in assay [2] (setting [7]), 2%; in assay [2] (setting [8]), -13%; in assay [2] (at 50.0 µM) it was 40.9%. The growth inhibition in assay [3] (setting [7]) is 5%; in assay [3] (setting [8]), -14%; in assay [3] (at 50.0 µM), 82.8% (active); in assay [4] (setting [7]), 0%; in assay [4] (setting [8]) it was -10%; in assay [4] (at 50.0 µM), 8.6%. For the same compound, the growth inhibition in assay [5] (setting [7]) was 3%; in assay [5] (setting [8]), -6%; in assay [5] (at 50.0 µM), 37%; in assay [6] (setting [7]), -7%; in assay [6] (setting [8]), 3%; in assay [6] (at 50.0 µM), 60.4%.
On to `c1ccc(COc2cccc3[nH]ccc23)cc1`, for which the growth inhibition in assay [1] (setting [7]) is -3%; in assay [1] (setting [8]), 29%; in assay [1] (at 50.0 µM) it was 74.4% (active); in assay [2] (setting [7]) it was -3%; in assay [2] (setting [8]), 10%; in assay [2] (at 50.0 µM), 90.2% (active). Besides, the growth inhibition is -6% in assay [3] (setting [7]); 5% in assay [3] (setting [8]); 86.6% (active) in assay [3] (at 50.0 µM); -7% in assay [4] (setting [7]); 6% in assay [4] (setting [8]); 88.8% (active) in assay [4] (at 50.0 µM). In addition, the growth inhibition in assay [5] (setting [7]) is 3%; in assay [5] (setting [8]), 35%; in assay [5] (at 50.0 µM) it was 83.8% (active); in assay [6] (setting [7]) it was -5%; in assay [6] (setting [8]), 25%; in assay [6] (at 50.0 µM), 95.5% (active).
On to `COP(=O)(OC)/C(=C/c1cn(C(c2ccccc2)(c2ccccc2)c2ccccc2)cn1)NC=O`, for which the growth inhibition was 5% in assay [1] (setting [7]); 16% in assay [1] (setting [8]); 2.1% in assay [1] (at 50.0 µM); 2% in assay [2] (setting [7]); -5% in assay [2] (setting [8]); 60.7% in assay [2] (at 50.0 µM). Further, the growth inhibition was -4% in assay [3] (setting [7]); 41% in assay [3] (setting [8]); 79.9% (active) in assay [3] (at 50.0 µM); 1% in assay [4] (setting [7]); 14% in assay [4] (setting [8]); 0.6% in assay [4] (at 50.0 µM). The growth inhibition in assay [5] (setting [7]) was 0%; in assay [5] (setting [8]) it was 9%; in assay [5] (at 50.0 µM) it was -1.7%; in assay [6] (setting [7]), -12%; in assay [6] (setting [8]), 40%; in assay [6] (at 50.0 µM), 39.2%.
`CC(C)c1cccc2sc(NC(=O)C(=O)C(C#N)c3cccc4ccccc34)nc12` (stereo not given): the growth inhibition in assay [1] (setting [7]) is 0%; in assay [1] (setting [8]) it was 14%; in assay [1] (at 50.0 µM), 19.2%; in assay [2] (setting [7]) it was 3%; in assay [2] (setting [8]), 15%; in assay [2] (at 50.0 µM), -9.55%. Further, the growth inhibition in assay [3] (setting [7]) was 2%; in assay [3] (setting [8]) it was 10%; in assay [3] (at 50.0 µM), 0.25%; in assay [4] (setting [7]), 3%; in assay [4] (setting [8]), 8%; in assay [4] (at 50.0 µM), 13.2%. Besides, the growth inhibition is 3% in assay [5] (setting [7]); 5% in assay [5] (setting [8]); 5.05% in assay [5] (at 50.0 µM); 3% in assay [6] (setting [7]); 9% in assay [6] (setting [8]); 12.2% in assay [6] (at 50.0 µM).
On to `CC(C)=CCC(OC(=O)CC(C)C)C1=CC(=O)c2c(O)ccc(O)c2C1=O` (stereo not given), for which the growth inhibition in assay [1] (setting [7]) is -1%; in assay [1] (setting [8]) it was 99% (active); in assay [1] (at 50.0 µM), 87.3% (active); in assay [2] (setting [7]) it was 1%; in assay [2] (setting [8]) it was 99% (active); in assay [2] (at 50.0 µM) it was 89.2% (active). Further, the growth inhibition in assay [3] (setting [7]) is 1%; in assay [3] (setting [8]) it was 99% (active); in assay [3] (at 50.0 µM), 89.7% (active); in assay [4] (setting [7]), -17%; in assay [4] (setting [8]), 99% (active); in assay [4] (at 50.0 µM), 82.2% (active). Further, the growth inhibition in assay [5] (setting [7]) is 2%; in assay [5] (setting [8]), 99% (active); in assay [5] (at 50.0 µM), 86% (active); in assay [6] (setting [7]) it was 1%; in assay [6] (setting [8]), 99% (active); in assay [6] (at 50.0 µM), 87.4% (active).
As for `O=C(O)CC(C(=O)O)C(c1cccc2ccccc12)c1cccc2ccc3ccccc3c12` (stereo not given), the growth inhibition is 6% in assay [1] (setting [7]); 98% (active) in assay [1] (setting [8]); 98.3% (active) in assay [1] (at 50.0 µM); 5% in assay [2] (setting [7]); 99% (active) in assay [2] (setting [8]); 98.2% (active) in assay [2] (at 50.0 µM). Besides, the growth inhibition was -5% in assay [3] (setting [7]); 99% (active) in assay [3] (setting [8]); 98.3% (active) in assay [3] (at 50.0 µM); 4% in assay [4] (setting [7]); 98% (active) in assay [4] (setting [8]); 98.7% (active) in assay [4] (at 50.0 µM). Moreover, the growth inhibition in assay [5] (setting [7]) is 4%; in assay [5] (setting [8]), 99% (active); in assay [5] (at 50.0 µM) it was 98.7% (active); in assay [6] (setting [7]), 7%; in assay [6] (setting [8]), 99% (active); in assay [6] (at 50.0 µM) it was 97.8% (active).
`CCOC(=O)C1SC(=Nc2ccc(Cl)cc2C)N=C1C` (stereo not given): the growth inhibition is 29% in assay [1] (setting [7]); 98% (active) in assay [1] (setting [8]); 89% (active) in assay [1] (at 50.0 µM); 25% in assay [2] (setting [7]); 97% (active) in assay [2] (setting [8]); 92.2% (active) in assay [2] (at 50.0 µM). Besides, the growth inhibition is 32% in assay [3] (setting [7]); 99% (active) in assay [3] (setting [8]); 91.7% (active) in assay [3] (at 50.0 µM); 22% in assay [4] (setting [7]); 97% (active) in assay [4] (setting [8]); 90.2% (active) in assay [4] (at 50.0 µM). Also, the growth inhibition was 24% in assay [5] (setting [7]); 98% (active) in assay [5] (setting [8]); 91.2% (active) in assay [5] (at 50.0 µM); 35% in assay [6] (setting [7]); 98% (active) in assay [6] (setting [8]); 90% (active) in assay [6] (at 50.0 µM).
